# ChEMBL document CHEMBL2218924, “A broad activity screen in support of a chemogenomic map for kinase signalling research and drug discovery” (Biochem J, 2013)
# Legend:
# [1] = target: T1, Testis-specific serine/threonine-protein kinase 2 (Homo sapiens) (UniProt Q96PF2); settings: at 1 µM
# T1 sequence (whole entry): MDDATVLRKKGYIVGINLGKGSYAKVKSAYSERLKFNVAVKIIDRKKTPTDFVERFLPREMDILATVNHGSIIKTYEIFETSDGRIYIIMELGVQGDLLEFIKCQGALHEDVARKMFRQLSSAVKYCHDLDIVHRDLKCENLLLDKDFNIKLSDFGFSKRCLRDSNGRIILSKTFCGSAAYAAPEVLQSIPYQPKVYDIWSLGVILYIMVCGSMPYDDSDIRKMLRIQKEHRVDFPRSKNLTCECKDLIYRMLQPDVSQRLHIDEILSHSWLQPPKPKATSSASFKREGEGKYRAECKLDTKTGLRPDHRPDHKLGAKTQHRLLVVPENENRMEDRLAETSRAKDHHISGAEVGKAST
# [2] = target: T2, Serine/threonine-protein kinase Nek2 (Homo sapiens) (UniProt P51955); settings: at 1 µM
# T2 sequence (whole entry): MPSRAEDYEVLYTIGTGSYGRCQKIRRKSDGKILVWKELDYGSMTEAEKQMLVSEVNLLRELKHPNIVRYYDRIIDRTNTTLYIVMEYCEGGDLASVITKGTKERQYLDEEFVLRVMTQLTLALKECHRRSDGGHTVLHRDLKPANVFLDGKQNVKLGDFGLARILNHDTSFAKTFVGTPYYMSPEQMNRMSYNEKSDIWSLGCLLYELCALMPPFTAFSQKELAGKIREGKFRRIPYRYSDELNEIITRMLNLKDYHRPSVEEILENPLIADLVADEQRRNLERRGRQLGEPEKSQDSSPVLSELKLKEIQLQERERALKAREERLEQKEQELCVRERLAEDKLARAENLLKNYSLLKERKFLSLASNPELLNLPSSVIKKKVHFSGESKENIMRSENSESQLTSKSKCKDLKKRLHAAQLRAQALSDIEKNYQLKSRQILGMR
# [3] = target: T2, Serine/threonine-protein kinase Nek2 (Homo sapiens); settings: at 10 µM
# [4] = target: T3, Serine/threonine-protein kinase Nek3 (Homo sapiens) (UniProt P51956); settings: at 1 µM
# T3 sequence (whole entry): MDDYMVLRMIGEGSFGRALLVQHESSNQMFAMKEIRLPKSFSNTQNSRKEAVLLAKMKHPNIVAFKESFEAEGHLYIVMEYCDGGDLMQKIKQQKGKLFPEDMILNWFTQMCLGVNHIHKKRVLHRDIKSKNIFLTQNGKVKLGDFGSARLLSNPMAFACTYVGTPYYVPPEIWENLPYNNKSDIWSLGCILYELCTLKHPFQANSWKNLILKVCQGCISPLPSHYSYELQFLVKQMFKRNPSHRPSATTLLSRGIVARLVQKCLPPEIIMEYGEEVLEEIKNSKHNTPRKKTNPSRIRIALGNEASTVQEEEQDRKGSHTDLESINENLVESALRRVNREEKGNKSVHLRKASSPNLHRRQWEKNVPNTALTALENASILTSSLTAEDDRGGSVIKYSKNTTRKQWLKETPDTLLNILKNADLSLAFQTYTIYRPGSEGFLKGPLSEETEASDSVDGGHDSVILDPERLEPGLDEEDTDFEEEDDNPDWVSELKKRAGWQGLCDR
# [5] = target: T3, Serine/threonine-protein kinase Nek3 (Homo sapiens); settings: at 10 µM
# [6] = target: Serine/threonine-protein kinase tousled-like 2 (Homo sapiens) (UniProt Q86UE8); settings: at 1 µM
# Serine/threonine-protein kinase tousled-like 2 (Homo sapiens), sequence (Q86UE8 whole entry, looked up): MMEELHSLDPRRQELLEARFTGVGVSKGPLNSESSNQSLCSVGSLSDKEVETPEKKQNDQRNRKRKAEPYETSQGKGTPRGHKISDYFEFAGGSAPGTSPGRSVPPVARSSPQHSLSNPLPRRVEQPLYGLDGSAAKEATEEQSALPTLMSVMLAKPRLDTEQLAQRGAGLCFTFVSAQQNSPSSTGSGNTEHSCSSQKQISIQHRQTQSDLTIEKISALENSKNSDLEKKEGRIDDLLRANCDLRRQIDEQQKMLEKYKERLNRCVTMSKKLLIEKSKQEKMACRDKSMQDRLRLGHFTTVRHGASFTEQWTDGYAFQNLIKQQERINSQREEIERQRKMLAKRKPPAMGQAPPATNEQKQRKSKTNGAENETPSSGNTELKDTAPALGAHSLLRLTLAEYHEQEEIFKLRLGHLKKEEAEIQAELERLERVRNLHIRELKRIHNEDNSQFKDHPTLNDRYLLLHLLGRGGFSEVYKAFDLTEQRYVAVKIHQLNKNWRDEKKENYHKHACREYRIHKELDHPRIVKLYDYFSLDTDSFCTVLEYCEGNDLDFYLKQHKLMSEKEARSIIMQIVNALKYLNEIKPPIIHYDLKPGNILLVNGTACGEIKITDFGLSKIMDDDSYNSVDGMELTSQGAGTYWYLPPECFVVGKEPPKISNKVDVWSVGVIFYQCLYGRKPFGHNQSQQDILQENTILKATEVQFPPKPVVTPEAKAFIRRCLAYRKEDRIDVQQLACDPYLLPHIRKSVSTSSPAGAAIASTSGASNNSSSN
# [7] = target: Serine/threonine-protein kinase tousled-like 2 (Homo sapiens) (UniProt Q86UE8); settings: at 10 µM
# [8] = target: T4, Testis-specific serine/threonine-protein kinase 1 (Homo sapiens) (UniProt Q9BXA7); settings: at 1 µM
# T4 sequence (whole entry): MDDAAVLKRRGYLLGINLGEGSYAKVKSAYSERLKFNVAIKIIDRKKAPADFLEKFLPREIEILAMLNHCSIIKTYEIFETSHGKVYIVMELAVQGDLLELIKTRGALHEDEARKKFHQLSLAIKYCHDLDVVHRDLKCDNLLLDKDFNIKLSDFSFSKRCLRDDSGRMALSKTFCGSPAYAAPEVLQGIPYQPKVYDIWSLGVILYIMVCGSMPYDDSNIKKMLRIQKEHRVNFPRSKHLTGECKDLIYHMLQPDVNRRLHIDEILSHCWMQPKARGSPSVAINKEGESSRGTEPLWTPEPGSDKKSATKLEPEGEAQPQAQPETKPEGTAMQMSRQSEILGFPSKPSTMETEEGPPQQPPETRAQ
# [9] = target: T4, Testis-specific serine/threonine-protein kinase 1 (Homo sapiens); settings: at 10 µM
# [10] = target: T1, Testis-specific serine/threonine-protein kinase 2 (Homo sapiens); settings: at 10 µM
# [11] = target: T5, Tyrosine-protein kinase Tec (Homo sapiens) (UniProt P42680); settings: at 1 µM
# T5 sequence (whole entry): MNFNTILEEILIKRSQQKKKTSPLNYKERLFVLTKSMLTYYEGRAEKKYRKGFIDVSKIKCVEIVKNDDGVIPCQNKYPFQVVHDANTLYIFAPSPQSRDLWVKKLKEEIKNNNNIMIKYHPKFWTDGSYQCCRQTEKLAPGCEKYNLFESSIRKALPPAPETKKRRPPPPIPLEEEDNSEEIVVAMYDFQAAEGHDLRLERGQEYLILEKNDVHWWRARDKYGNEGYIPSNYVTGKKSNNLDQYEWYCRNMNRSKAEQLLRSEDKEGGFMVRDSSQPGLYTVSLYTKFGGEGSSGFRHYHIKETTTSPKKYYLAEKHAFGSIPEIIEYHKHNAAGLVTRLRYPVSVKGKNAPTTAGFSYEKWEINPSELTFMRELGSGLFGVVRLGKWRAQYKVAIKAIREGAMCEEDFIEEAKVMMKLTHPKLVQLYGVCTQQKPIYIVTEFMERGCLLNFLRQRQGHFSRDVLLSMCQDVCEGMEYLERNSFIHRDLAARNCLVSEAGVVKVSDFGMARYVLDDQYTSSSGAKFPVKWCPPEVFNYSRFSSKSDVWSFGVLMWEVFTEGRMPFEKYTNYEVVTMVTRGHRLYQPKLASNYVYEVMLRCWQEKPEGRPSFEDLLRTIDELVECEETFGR
# [12] = target: T5, Tyrosine-protein kinase Tec (Homo sapiens); settings: at 10 µM
# [13] = target: Angiopoietin-1 receptor (Homo sapiens) (UniProt Q02763); settings: at 1 µM
# Angiopoietin-1 receptor (Homo sapiens), sequence (Q02763 whole entry): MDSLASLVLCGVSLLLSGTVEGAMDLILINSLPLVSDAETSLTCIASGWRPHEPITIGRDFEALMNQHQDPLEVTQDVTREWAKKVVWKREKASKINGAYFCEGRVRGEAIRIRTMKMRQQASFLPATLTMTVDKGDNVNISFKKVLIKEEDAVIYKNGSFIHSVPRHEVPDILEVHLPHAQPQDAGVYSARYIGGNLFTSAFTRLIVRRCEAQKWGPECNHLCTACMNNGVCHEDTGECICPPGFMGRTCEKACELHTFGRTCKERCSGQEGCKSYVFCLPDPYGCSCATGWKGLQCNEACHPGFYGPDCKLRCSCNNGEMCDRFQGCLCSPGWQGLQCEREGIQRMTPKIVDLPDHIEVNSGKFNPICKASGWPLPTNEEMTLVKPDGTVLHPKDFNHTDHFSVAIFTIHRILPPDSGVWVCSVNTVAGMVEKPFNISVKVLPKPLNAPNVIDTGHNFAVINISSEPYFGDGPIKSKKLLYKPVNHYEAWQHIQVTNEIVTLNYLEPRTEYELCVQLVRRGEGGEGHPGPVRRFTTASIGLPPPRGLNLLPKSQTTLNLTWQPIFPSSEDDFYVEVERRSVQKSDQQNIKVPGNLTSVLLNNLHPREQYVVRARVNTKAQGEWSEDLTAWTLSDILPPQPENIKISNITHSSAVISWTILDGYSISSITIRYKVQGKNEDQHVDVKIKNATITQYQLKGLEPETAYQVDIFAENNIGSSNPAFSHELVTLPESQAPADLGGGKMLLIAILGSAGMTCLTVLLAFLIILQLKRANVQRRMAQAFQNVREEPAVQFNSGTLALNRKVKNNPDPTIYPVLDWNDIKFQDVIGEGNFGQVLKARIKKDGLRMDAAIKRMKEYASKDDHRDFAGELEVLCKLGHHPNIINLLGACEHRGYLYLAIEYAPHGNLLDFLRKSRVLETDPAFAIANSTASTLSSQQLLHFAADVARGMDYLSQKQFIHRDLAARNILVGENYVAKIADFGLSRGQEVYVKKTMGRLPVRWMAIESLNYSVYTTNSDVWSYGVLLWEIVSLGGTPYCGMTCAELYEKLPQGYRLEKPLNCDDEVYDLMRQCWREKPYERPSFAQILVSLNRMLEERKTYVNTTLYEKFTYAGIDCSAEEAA
# [14] = target: Angiopoietin-1 receptor (Homo sapiens) (UniProt Q02763); settings: at 10 µM
# [15] = target: High affinity nerve growth factor receptor (Homo sapiens) (UniProt P04629); settings: at 1 µM
# High affinity nerve growth factor receptor (Homo sapiens), sequence (P04629 33-796 limits assumed): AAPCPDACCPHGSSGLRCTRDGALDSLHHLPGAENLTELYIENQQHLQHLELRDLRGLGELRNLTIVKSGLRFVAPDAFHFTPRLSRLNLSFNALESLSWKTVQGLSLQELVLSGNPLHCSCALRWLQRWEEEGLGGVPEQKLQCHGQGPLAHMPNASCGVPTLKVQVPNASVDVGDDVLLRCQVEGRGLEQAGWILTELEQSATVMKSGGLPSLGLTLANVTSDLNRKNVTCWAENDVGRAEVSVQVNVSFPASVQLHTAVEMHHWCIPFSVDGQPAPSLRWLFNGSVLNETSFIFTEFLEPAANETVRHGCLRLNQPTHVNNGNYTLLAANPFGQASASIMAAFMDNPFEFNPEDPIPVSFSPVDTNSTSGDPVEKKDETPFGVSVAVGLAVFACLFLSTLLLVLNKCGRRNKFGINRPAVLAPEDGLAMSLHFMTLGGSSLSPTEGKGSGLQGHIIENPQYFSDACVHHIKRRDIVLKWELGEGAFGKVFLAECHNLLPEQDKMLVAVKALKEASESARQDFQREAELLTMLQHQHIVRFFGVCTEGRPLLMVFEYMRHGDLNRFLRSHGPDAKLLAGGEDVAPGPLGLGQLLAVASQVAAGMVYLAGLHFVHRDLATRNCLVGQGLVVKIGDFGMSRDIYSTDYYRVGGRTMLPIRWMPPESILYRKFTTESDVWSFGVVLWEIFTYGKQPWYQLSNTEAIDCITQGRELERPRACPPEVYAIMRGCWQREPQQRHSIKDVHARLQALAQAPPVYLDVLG
# [16] = target: High affinity nerve growth factor receptor (Homo sapiens) (UniProt P04629); settings: at 10 µM
# [17] = target: BDNF/NT-3 growth factors receptor (Homo sapiens) (UniProt Q16620); settings: at 1 µM
# BDNF/NT-3 growth factors receptor (Homo sapiens), sequence (Q16620 32-822 limits assumed): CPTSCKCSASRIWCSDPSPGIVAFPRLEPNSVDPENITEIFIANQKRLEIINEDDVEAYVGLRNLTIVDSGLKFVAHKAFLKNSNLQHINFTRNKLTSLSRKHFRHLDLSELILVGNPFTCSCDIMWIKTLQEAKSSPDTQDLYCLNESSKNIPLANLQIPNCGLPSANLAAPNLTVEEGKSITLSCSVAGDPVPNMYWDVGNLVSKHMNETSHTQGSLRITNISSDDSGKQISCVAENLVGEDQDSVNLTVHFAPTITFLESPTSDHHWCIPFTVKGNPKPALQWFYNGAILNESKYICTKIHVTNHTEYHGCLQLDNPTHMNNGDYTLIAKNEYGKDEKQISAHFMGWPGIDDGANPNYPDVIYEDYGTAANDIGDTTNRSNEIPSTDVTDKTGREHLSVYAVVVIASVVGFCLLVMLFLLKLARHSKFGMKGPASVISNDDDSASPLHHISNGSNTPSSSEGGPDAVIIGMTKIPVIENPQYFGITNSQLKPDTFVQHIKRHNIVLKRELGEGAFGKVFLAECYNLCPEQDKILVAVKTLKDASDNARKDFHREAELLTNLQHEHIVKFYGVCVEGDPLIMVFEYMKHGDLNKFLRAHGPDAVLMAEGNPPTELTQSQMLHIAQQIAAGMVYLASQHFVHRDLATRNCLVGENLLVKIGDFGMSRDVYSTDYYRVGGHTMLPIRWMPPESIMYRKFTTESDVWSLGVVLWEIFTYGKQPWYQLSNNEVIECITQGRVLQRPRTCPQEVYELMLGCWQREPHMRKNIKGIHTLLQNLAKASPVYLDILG
# [18] = target: BDNF/NT-3 growth factors receptor (Homo sapiens) (UniProt Q16620); settings: at 10 µM
# [19] = target: T6, Tyrosine-protein kinase TXK (Homo sapiens) (UniProt P42681); settings: at 1 µM
# T6 sequence (whole entry): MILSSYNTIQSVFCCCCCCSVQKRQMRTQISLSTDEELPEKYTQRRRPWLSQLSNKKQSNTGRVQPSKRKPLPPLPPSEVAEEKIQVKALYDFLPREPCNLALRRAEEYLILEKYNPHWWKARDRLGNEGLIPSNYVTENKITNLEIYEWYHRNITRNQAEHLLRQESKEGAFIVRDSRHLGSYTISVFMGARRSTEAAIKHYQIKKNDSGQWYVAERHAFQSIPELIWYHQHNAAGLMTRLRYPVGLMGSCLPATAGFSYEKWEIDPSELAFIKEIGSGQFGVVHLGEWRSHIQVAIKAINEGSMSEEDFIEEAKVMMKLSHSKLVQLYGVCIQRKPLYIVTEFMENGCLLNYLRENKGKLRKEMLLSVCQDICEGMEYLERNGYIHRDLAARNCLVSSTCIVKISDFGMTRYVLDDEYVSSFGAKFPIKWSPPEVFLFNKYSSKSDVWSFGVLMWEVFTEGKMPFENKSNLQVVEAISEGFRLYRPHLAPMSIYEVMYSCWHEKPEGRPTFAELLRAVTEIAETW
# [20] = target: T6, Tyrosine-protein kinase TXK (Homo sapiens); settings: at 10 µM
compound,measurement,setting,value
CC(=O)c1ccc(N2CCOCC2)cc1O,residual activity,[1],89%
O=C1Nc2ccc3ncsc3c2/C1=C/c1c[nH]cn1,residual activity,[2],64%
same,residual activity,[3],39%
same,residual activity,[4],102%
same,residual activity,[5],32%
same,residual activity,[6],19%
same,residual activity,[7],3%
same,residual activity,[8],68%
same,residual activity,[9],31%
same,residual activity,[1],89%
same,residual activity,[10],86%
same,residual activity,[11],91%
same,residual activity,[12],42%
same,residual activity,[13],67%
same,residual activity,[14],22%
same,residual activity,[15],3%
same,residual activity,[16],-1%
same,residual activity,[17],19%
same,residual activity,[18],-11%
same,residual activity,[19],82%
same,residual activity,[20],30%
O=C1NC(=O)c2cc(Nc3ccc(F)cc3)c(Nc3ccc(F)cc3)cc21,residual activity,[1],91%
CN[C@@H]1C[C@H]2O[C@@](C)([C@@H]1OC)n1c3ccccc3c3c4c(c5c6ccccc6n2c5c31)C(=O)NC4,residual activity,[4],105%
same,residual activity,[5],67%
same,residual activity,[6],1%
same,residual activity,[7],1%
same,residual activity,[17],29%
same,residual activity,[18],-12%
Cn1nc2c3c(cccc31)C(=O)c1ccccc1-2,residual activity,[1],79%
CCC(=O)Nc1ccc2ncnc(Nc3cccc(Br)c3)c2c1,residual activity,[1],95%
O=C1NC(=O)/C(=C\c2ccc3nccnc3c2)S1,residual activity,[1],90%
Nc1ncnc2c1c(-c1ccc(Oc3ccccc3)cc1)cn2C1CCCC1,residual activity,[1],86%
CCN(CC)C(=O)c1ccc(Nc2nc(OCC3CCCCC3)c3nc[nH]c3n2)cc1,residual activity,[1],62%
Cc1cncc2cccc(S(=O)(=O)N3CCCN(C(=O)CN)C[C@H]3C)c12,residual activity,[1],80%
CCN1/C(=C/C(C)=O)Sc2ccc(OC)cc21,residual activity,[1],77%
CC(C)n1cnc2c(NCc3ccccc3)nc(NCCCO)nc21,residual activity,[1],86%
O=C1c2ccccc2-c2nc3nnnn3nc21,residual activity,[4],116%
same,residual activity,[5],102%
same,residual activity,[13],75%
same,residual activity,[14],20%
same,residual activity,[17],123%
same,residual activity,[18],119%
same,residual activity,[19],103%
same,residual activity,[20],73%
COc1cc(OC)c(/C=C2\C(=O)Nc3ccccc32)c(OC)c1,residual activity,[2],90%
same,residual activity,[3],91%
same,residual activity,[4],80%
same,residual activity,[5],96%
same,residual activity,[6],91%
same,residual activity,[7],85%
same,residual activity,[8],92%
same,residual activity,[9],91%
same,residual activity,[1],102%
same,residual activity,[10],99%
same,residual activity,[11],98%
same,residual activity,[12],77%
same,residual activity,[13],93%
same,residual activity,[14],59%
same,residual activity,[15],89%
same,residual activity,[16],59%
same,residual activity,[19],107%
same,residual activity,[20],100%
COc1cc2ncnc(Nc3ccc(O)c(Br)c3)c2cc1OC,residual activity,[1],93%
